Results taken from PubChem BioAssay AID1347131 (National Center for Advancing Translational Sciences (NCATS), 2019).
Out of some 410,000 compounds screened, about 2,000 (0.49%) were called active. A call without a number means that no potency is given here. Another 8% or so got no clear call; they are omitted. The call rests on the fitted dose curve; tested in HEK293 reporter line. Many of the other results were omitted from the sample, so actives are more common in it than they were.

Experiment: qHTS Assay for Foot and Mouth Disease Virus Antivirals: Primary Screen against the MLPCN compound library; further: nearly all actives have a fitted effect of over 55% in size
Details: FMDV antiviral cell-based qHTS; series mostly up to 57.9 µM
Potency means the concentration at half of the fitted maximal effect.

| SMILES | Potency |
| --- | --- |
| CCOC(=O)C1CCN(S(=O)(=O)c2cccc(C(=O)Nc3ccccc3)c2)CC1 | inactive |
| Cc1ccc(CN2CCc3nc(N4CCN(c5ccccc5F)CC4)ncc3C2)s1 | inactive |
| COc1ccc2c(Cl)c(C(=O)OCC(=O)c3ccc4c(c3)NC(=O)CO4)sc2c1Cl | inactive |
| COc1ccc(-c2cnc(SCC(=O)Nc3ccc4c(c3)OCO4)n2Cc2ccco2)cc1 | inactive |
| CCn1cc(C(=O)OCC(=O)OC2CC(C)CCC2C(C)C)c(=O)c2ccc(C)nc21 (stereo unspecified) | 22.4 µM (active) |
| CC(Sc1nc(C(F)(F)F)nc2ccccc12)C(=O)NC1CCCC1 (stereo unspecified) | inactive |
| O=C(Nc1ccc(F)cc1F)c1ccc2c(c1)[nH]c(=O)n2Cc1ccc(F)cc1 | inactive |
| O=C(/C=C\Nc1ccccn1)c1ccccc1 | 10 µM (active) |
| O=C(N/N=C/c1cccc([N+](=O)[O-])c1)c1ccc(CN2CCOCC2)cc1 | inactive |
| CC(=O)Nc1ccc(S(=O)(=O)c2ccc([N+](=O)[O-])cc2)cc1 | inactive |
| O=c1c2cnn(-c3ccccc3)c2ncn1Cc1ccccc1 | inactive |
| Nc1cc(-c2ccc(Br)cc2)nn1S(=O)(=O)c1ccccc1 | inactive |
| COc1ccc(C)cc1NC(=O)CN(C)S(=O)(=O)c1cc(C)ccc1OC | inactive |
| O=C1c2ccccc2C(=O)C1c1ccnc2ccccc12 | 14.1 µM (active) |
| CC(=O)N1CC=C2C(C#N)=C(N)C(C#N)(C#N)C(CCc3ccccc3)C2C1 (stereo unspecified) | inactive |
| COc1cc(OC)c(OC)cc1CN1CCc2nc(N3CCN(c4ncccn4)CC3)ncc2C1 | inactive |
| N#CC1=C(N)C(C#N)(C#N)C(c2cccnc2)C2CN(C(=O)OCc3ccccc3)CC=C12 (stereo unspecified) | 22.4 µM (active) |
| O=C(Nc1cccc(N2C(=O)C3CCCCC3C2=O)c1)c1ccccc1 (stereo unspecified) | 14.1 µM (active) |
| Cc1ccc(OCC(=O)Nc2ccc3c(c2)nc(CCNC(=O)c2ccco2)n3C)cc1 | inactive |
| CCOC(=O)C1CCCN(S(=O)(=O)c2cc3c(cc2Cl)NC(=O)CO3)C1 (stereo unspecified) | inactive |
| COc1ccc(NC(=O)Nc2c(O)ccc3ccccc23)cc1 | inactive |
| COc1ccc(C(CC(=O)Nc2cc([N+](=O)[O-])ccc2OC)c2ccccc2)cc1 (stereo unspecified) | inactive |

| SMILES | Potency |
| --- | --- |
| CC12CN(C(=O)c3ccco3)CC(c3ccccc3)(CN(C(=O)c3ccco3)C1)C2=O | inactive |
| C[C@H](CO)N1C[C@H](C)[C@@H](CN(C)C(=O)NC2CCCCC2)Oc2c(NS(=O)(=O)c3cccs3)cccc2C1=O | inactive |
| CCN(CC)S(=O)(=O)c1cc(-c2nnc(Nc3ccc(OC)c(C(N)=O)c3)c3ccccc23)ccc1C | inactive |
| O=C(CNc1ccc(F)cc1F)NC(=O)NCc1ccco1 | inactive |
| CC(C)c1cc(Br)ccc1OCCCN1C(=O)NC(C)(C)C1=O | 28.2 µM (active) |
| CCCOc1ccc(C(=O)Nc2ccc3oc(-c4cccc(Cl)c4Cl)nc3c2)cc1 | inactive |
| CCOc1cc(-c2c(C#N)c(=O)[nH]c3c2c(C)nn3-c2ccc(F)cc2)ccc1O | inactive |
| COc1ccccc1[C@]1(C)ON(c2ccccc2C(F)(F)F)C1=O | 14.1 µM (active) |
| Cc1ccccc1OCc1n(CC(=O)OC2CC(C)CCC2C(C)C)c2ccccc2[n+]1C (stereo unspecified) | 17.8 µM (active) |
| CCNc1nc2c(c(=O)n(Cc3ccccc3)c(=O)n2C)n1Cc1ccccc1 | inactive |
| COc1ccccc1C(=O)Nc1ccc(C(=O)c2ccccc2)cc1 | inactive |
| Cc1cc(C)cc(NC(=S)N2CCN(C(=O)c3ccco3)CC2)c1 | inactive |
| CC(=O)NNC(=S)NC(=O)C(c1ccccc1)c1ccccc1 | inactive |
| Cc1nc2ccccc2c2oc(C(=O)N3CC(C)CC(C)C3)cc12 (stereo unspecified) | inactive |
| COc1ccc(-c2c3c(=O)n(C)c(=O)n(C)c3c3c(-c4ccccc4)nc4ccccc4n23)cc1 | inactive |
| COc1ccc(OC)c(S(=O)(=O)Nc2ccc(F)cc2)c1 | inactive |
| Cc1ccc(S(=O)(=O)N2CCN(C(=O)CCCN3C(=O)NC4(CCCC4)C3=O)CC2)cc1C | inactive |
| COc1ccc(C(=O)NCc2cc(C)nc3ccccc23)cc1 | inactive |
| Cc1cccc(OCCCCn2nnc3sc4c(c3c2=O)CCC(C)C4)c1 (stereo unspecified) | inactive |
| CCOC1=C2CN(S(=O)(=O)c3ccc(C)cc3)[C@H](c3ccccc3)C[C@@H]2N(S(=O)(=O)c2ccc(C)cc2)[C@H](c2cccc(C)c2)C1 | inactive |
| COc1cccc(NC(=S)NCc2cccs2)c1 | inactive |
| CCN1CCN(C(=O)c2ccc(NS(=O)(=O)c3ccccc3)cc2)CC1 | inactive |

| SMILES | Potency |
| --- | --- |
| Cc1cc(NC(=O)c2ccc(S(=O)(=O)N3CCc4ccccc43)cc2)no1 | inactive |
| Cc1cc(C)cc(-n2c(SCC(=O)Nc3cccc(F)c3)nc3c([nH]c4ccccc43)c2=O)c1 | inactive |
| O=C1/C(=C\c2ccccc2)C[C@@]2(O)[C@H]3Cc4ccc(O)c5c4[C@@]2(CCN3CC2CC2)[C@H]1O5 | 10 µM (active) |
| CCOc1ccc(-c2ccc(/C=C3/C(=N)N4C=CSC4=NC3=O)o2)c([N+](=O)[O-])c1 | inactive |
| COc1cccc(/C=N/NC(=O)c2cc3c(OC)cccc3[nH]2)c1OC | inactive |
| COc1cccc(/C=N/Nc2ccc(C(=O)O)cc2)c1O | inactive |
| COc1ccccc1C(CNC(=O)c1ccc(OCc2c(C)noc2C)cc1)N1CCCC1 (stereo unspecified) | inactive |
| Cc1ccc(/C=C/c2nc3ccccc3n2S(=O)(=O)c2cccc(Cl)c2)cc1 | 8.91 µM (active) |
| Cc1nc(NC(=O)c2cc3ccccc3o2)sc1C | 17.8 µM (active) |
| Cc1ccc(C2=Nc3ccccc3NC(c3ccncc3)=N2)cc1 | inactive |
| O=C1NC(=O)N(c2ccc3c(c2)OCO3)C(=O)/C1=C/c1ccsc1 | inactive |
| Cc1cc(N2CCN(C(=O)c3ccco3)CC2)n2nc(-c3cccc(Cl)c3)cc2n1 | 22.4 µM (active) |
| COc1ccc(CN2C(=O)NC(=O)/C(=C/c3ccoc3)C2=O)cc1 | inactive |
| CC1=[N+](C)c2ccc3ccccc3c2C1(C)C | inactive |
| Fc1cccc(/C=N/Nc2ccc3ccccc3n2)c1 | 12.6 µM (active) |
| COc1cccc(/C=N/NC(N)=S)c1OCc1cccc(Cl)c1 | 22.4 µM (active) |
| COc1ccc(C)cc1NC(=O)/C=C/c1ccc(OC)c(S(=O)(=O)N2CCOCC2)c1 | inactive |
| CCc1cccc(C)c1Nc1c(-c2ccccc2)nc2sccn12 | inactive |
| CC(C(=O)Nc1cccc(C#N)c1)n1nc(-c2ccccc2)c2c(c1=O)CCCC2 (stereo unspecified) | inactive |
| COc1ccc(-c2cc(-c3ccccc3O)[nH]n2)cc1 | inactive |
| CCc1ccc2oc(-c3cc(N)ccc3Cl)nc2c1 | 17.8 µM (active) |
| CCN(CC)c1ccc2c(Cl)c(Br)c(=O)oc2c1 | 31.6 µM (active) |
